Test results as given in PubChem BioAssay AID1578 (Sanford-Burnham Center for Chemical Genomics, 2009).
Out of some 290,000 compounds screened, about 3,000 (1%) were called active. This is one part of a sample in which actives are shown more often than they occur. Rule as the data show it: active = inhibition mostly above about 36% (no sharp cut-off); inactive = mostly below about 34%.

Assay: NOD1 signaling inhibitors, primary screen, cell-based, luminescence, uHTS (AID 1578);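 also: HEK-293T reporter cells stimulated with the NOD1 agonist gamma-tri-DAP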
Details: NOD1-driven NF-kB luciferase reporter cells, at 4 µM, active compounds read high

SMILES	inhibition
Cc1ccc2oc(C(=O)N(CCO)Cc3ccccc3)c(C)c2c1	-6.1% (inactive)
COCCn1c(C)cc(C(=O)COC(=O)c2ccc[nH]c2=O)c1C	50.7% (inactive)
CCOC(=O)/C(=C\c1ccc(OC(F)F)cc1)C1=Nn2c(nnc2-c2ccc(Cl)cc2)SC1	92.7% (active)
CC(c1ccccc1)c1nnc(NC(=O)c2ccc3c(c2)OCO3)s1 (stereo not drawn)	5.6% (inactive)
CCOC(=O)COc1c(Br)cc(C2NC(=O)NC(C)=C2C(C)=O)cc1OC (stereo not drawn)	-12.4% (inactive)
CCOC(=O)C(CCc1nnc(N)s1)C(=O)OCC	-16.9% (inactive)
CC(=O)Nc1cn(-c2ccccc2)nc1-c1ccccc1	-27.2% (inactive)
Cc1cc(C(=O)N/N=C/c2ccc([N+](=O)[O-])cc2)c2ccccc2n1	8.1% (inactive)
CCOC(=O)c1c(COc2ccccc2)oc2ccc(O)cc12	0% (inactive)
CCOc1ccc(CC2NCCc3cc(OCC)c(OCC)cc32)cc1OCC (stereo not drawn)	-27.9% (inactive)
Cc1cc(NS(=O)(=O)c2ccc(NC(=S)NC(=O)c3ccncc3)cc2)no1	-4.1% (inactive)
Cc1cc(Cl)n2c(nc3ccccc32)c1C#N	-29.7% (inactive)
NC(=O)CSc1nc(-c2ccccc2)nc2ccccc12	-12.4% (inactive)
O=C(O)c1ccc(C(=O)C(=O)c2ccccc2)cc1	-2.3% (inactive)
CNCc1cc(Cl)cc(OC)c1OC(C)C	44.6% (active)
C/C(=N\N=C(/N)SC1CC(=O)N(c2ccc(Cl)cc2)C1=O)c1cccs1 (stereo not drawn)	-4.8% (inactive)
CN1CCN(CC(O)COCCOc2ccc(Br)cc2)CC1 (stereo not drawn)	-26% (inactive)
O=C(COC(=O)c1ccc(Br)cc1)NCc1ccc(F)cc1	-22.6% (inactive)
Cc1ccc(/C=C2/SC(=S)N(CCC(=O)N3CCN(c4ccccc4)CC3)C2=O)cc1	5.7% (inactive)
COc1cccc(-c2cc(C(F)(F)F)nc(-n3cccn3)n2)c1	-19.7% (inactive)
CCC(C)(C)NC(=O)CN(C(=O)CNS(=O)(=O)c1ccc(F)cc1)c1ccc2c(c1)OCCO2	-13% (inactive)
O=C(COC(=O)c1sc2cc(Cl)ccc2c1Cl)Nc1ncc(Cl)cc1Cl	-10.9% (inactive)
CC/C=C/C(=O)N1CC2(CC(c3cccc(NC(=O)CC(c4ccccc4)c4ccccc4)c3)=NO2)C[C@@H]1C(N)=O (stereo partly drawn)	-0.2% (inactive)
COC(=O)C1C2C=CC3(CN(c4cccc(C)c4)C(=O)C13)O2 (stereo not drawn)	-25.9% (inactive)
COc1ccc(S(=O)(=O)Cc2ccc(C(=O)NCc3ccc(C)cc3)o2)cc1	-23.8% (inactive)

SMILES	inhibition
Cc1ccc2c(c1)CCCN2C(=O)Nc1ccc2c(c1)OCO2	-2.3% (inactive)
C/C(=N\N=C(/N)SC1CC(=O)N(c2ccc(Br)cc2)C1=O)c1cccs1 (stereo not drawn)	87.7% (active)
Cc1cc(/C=N/N2CCN(C)CC2)c(C)n1-c1ccc(Cl)cc1	-8.4% (inactive)
CN1C2CCC1/C(=C\c1ccccc1)C(=O)/C2=C\c1ccccc1	36.3% (inactive)
CC(C)N(C)Cc1nnnn1CC(=O)N(C)Cc1cccc(Cl)c1	-14.1% (inactive)
CN(C)Cc1ccc(F)cc1Sc1cc(Cl)ccc1Cl	63.7% (active)
CC(NC(=O)CSc1nc2ccc(N)cc2s1)c1ccccc1 (stereo not drawn)	-0.6% (inactive)
COc1ccc(CCNc2oc(COc3ccccc3F)nc2C#N)cc1OC	21.4% (inactive)
CCOC(=O)C1CCN(C(=O)CCCn2nc(C)c3c(C)n(-c4ccc(C)cc4)nc3c2=O)CC1	-4.8% (inactive)
Cc1ccc(C(NC(=O)N2CCCCC2)=C(Cl)Cl)cc1F	74% (active)
Cc1ccc(C)c(OCC(O)CNC2CCCC2)c1 (stereo not drawn)	-40.4% (inactive)
C/C(=N\N=C(N)N)c1cc(Cl)ccc1Cl	-23.9% (inactive)
COc1cccc(-c2nn3c(-c4cccc(C)c4)nnc3s2)c1	-87.2% (inactive)
CCOc1ccc(N2CC(C(=O)Nc3nnc(C4CCCCC4)s3)CC2=O)cc1 (stereo not drawn)	-28.2% (inactive)
Cc1c(NC(=O)c2ccc(N(Cc3ccccc3)S(C)(=O)=O)cc2)c(=O)n(-c2ccccc2)n1C	-26.8% (inactive)
CCn1cc([N+](=O)[O-])c(C(=O)N2N=C(c3ccc4ccccc4c3)CC2c2ccccc2O)n1 (stereo not drawn)	-40.2% (inactive)
COC(=O)c1cc2sc(Cl)cc2n1CC(=O)Nc1cccc(SC)c1	1.3% (inactive)
CC(C)CCNC(=O)c1ccc2c(SCC(=O)O)c3c(nc2c1)CCC3	0.8% (inactive)
Cn1c(N2CCC(C(N)=O)CC2)nc2c1c(=O)n(Cc1ccc(Cl)cc1)c(=O)n2C	-1.5% (inactive)
CCOC(=O)c1[nH]c(C)c(CN(CCc2ccc(OC)c(OC)c2)C(=O)CCCC(=O)O)c1C	-27.8% (inactive)
C#CCOC(=O)c1cc(Cl)c(=O)n(Cc2ccc(Cl)cc2Cl)c1	12.3% (inactive)
C=CC(=O)NC(C)(C)Cc1ccccc1	1.5% (inactive)
O=S(=O)(c1ccc(F)cc1)N1CCN(CC(O)COc2ccccc2F)CC1 (stereo not drawn)	-0.6% (inactive)
CN(C)c1nc(C(F)(F)F)cc(=O)[nH]1	-21.2% (inactive)
Cc1ccc(NC(=O)CCn2cccc2)cc1	3.6% (inactive)

SMILES	inhibition
CN1CCN(c2ccc(-c3ccc4ccccc4n3)cc2)CC1	90.2% (active)
COc1ccc(CCNC(=S)Nc2cccc(C)c2C)cc1	-19.9% (inactive)
C=CCn1c(COc2ccccc2)nnc1SC(C)C(=O)N/N=C/c1cc(Cl)ccc1O (stereo not drawn)	2% (inactive)
CN(C)C(=O)CSc1cccc2cccnc12	85.5% (inactive)
COCCn1c(C)cc(/C=C2/NC(=O)N(c3ccc(Cl)cc3)C2=O)c1C	-49.9% (inactive)
CC[n+]1ccc(/C=C/c2c[nH]c3ccccc23)cc1	3.8% (inactive)
O=[N+]([O-])c1cccc(-c2nnc(C34CC5CC(CC(C5)C3)C4)o2)c1	3.3% (inactive)
CC1=C(C(=O)OCc2ccccc2)C(c2ccccc2Cl)NC(=O)N1CCCCCC(=O)O (stereo not drawn)	68.6% (active)
Cc1nc(NCc2ccco2)c2c(C)c(C)sc2n1	97.6% (active)
N#C/C(=C(/O)c1ccc2c(c1)OCO2)c1nc2cc(C(F)(F)F)ccc2s1	86.4% (active)
COc1ccccc1N1CCN(C(=O)c2sc3nc(C)nc(N4CCN(c5ccccn5)CC4)c3c2C)CC1	33.2% (inactive)
Cc1nn(C(C)(C)C)c(OC(=O)c2ccco2)c1Sc1ccccc1	-2.8% (inactive)
CC1CCCC(NC(=O)c2ccc(CNc3c(N4CCCC4)c(=O)c3=O)cc2)C1C (stereo not drawn)	-28.2% (inactive)
Cc1cc(C)cc(N(C(=O)c2csnn2)C(C(=O)NC(C)(C)C)c2cccs2)c1 (stereo not drawn)	10.5% (inactive)
Cc1nnc(SCC(=O)NNC(=O)c2ccc(Br)cc2)n1C	-33.3% (inactive)
Cc1ccc(C)c(C(C)NC(=S)NCc2ccc(F)cc2)c1 (stereo not drawn)	52.6% (active)
Cc1ccc(C(=O)CCC(=O)Nc2ccc(Cl)c(S(=O)(=O)Nc3cccc(Cl)c3)c2)cc1	19.9% (inactive)
C=C(C)c1cccc(C(C)(C)NC(=O)Nc2cc(C)ccc2OC)c1	-33% (inactive)
CCOc1ccc(-c2ccc(SCC)nn2)cc1	-47.8% (inactive)
COc1ccc(/C=N/Nc2nncn2N)cc1Br	-19.1% (inactive)
Cc1nc(SCCOc2ccc(F)cc2)c2ccccc2n1	-33.3% (inactive)
COc1ccc(/C=N/NC(=O)CCC(=O)Nc2ccccc2)cc1OC	-8.6% (inactive)
O=C(NC(=S)Nc1ncccn1)c1ccc(Cl)cc1Cl	-41.6% (inactive)
c1ccc(-n2ncc3c(N4CCCCC4)ncnc32)cc1	61.4% (active)
CC(C)C1Cc2c(sc3[nH]c(=S)n(Cc4ccccc4)c(=O)c23)CO1 (stereo not drawn)	92.4% (active)

SMILES	inhibition
O=C(COC(=O)CCC(=O)c1ccc(F)cc1)Nc1ccc(N2CCOCC2)cc1	-6.3% (inactive)
CCCC(=O)NC(C)c1nc2ccccc2n1CC (stereo not drawn)	-18.7% (inactive)
CS(=O)(=O)c1nc2ccccc2n1Cc1ccccc1	13.9% (inactive)
COc1ccc(CCNC(=O)C/C(C)=N/NC(=O)c2ccc(N)cc2)cc1OC	-10.1% (inactive)
COc1cc(C(=O)NCc2ccc(-c3nc4ccccc4s3)cc2)cc(OC)c1OC	-45% (inactive)
CCOC(=O)NNC1CC(=O)N(c2ccccc2)C1=O (stereo not drawn)	-12% (inactive)
O=C(CCN1CCN(Cc2ccccc2)CC1)NNC(=O)Cc1ccc(Cl)c(Cl)c1	-1.2% (inactive)
Cc1cc(C)c(C#N)c(SCc2nnc(-c3ccccc3[N+](=O)[O-])o2)n1	-26% (inactive)
CNC(=O)Cc1csc2ccc(C)cc12	41.4% (active)
CCOc1ccc(C(=O)COC(C)=O)cc1	3.9% (inactive)
N#C/C(=C\c1ccc([N+](=O)[O-])cc1)c1ccccn1	-27.2% (inactive)
CCOC(=O)N1CCN(C(=O)CSCC(=O)Nc2nc(-c3ccc(C)cc3)cs2)CC1	13.3% (inactive)
CC1(C)CC(=O)C=C(NC2=CC3OC(c4ccccc4)OCC3OC2=O)C1 (stereo not drawn)	61.7% (active)
O=C(Cc1ccccc1)NNC(=O)Nc1ccccc1	-23.5% (inactive)
COc1ccc(OC)c(NS(=O)(=O)c2ccc(-c3coc(C)n3)cc2)c1	29.1% (inactive)
O=C(NC(=S)Nc1ccc2[nH]c(=O)[nH]c2c1)c1ccccc1Cl	-31.2% (inactive)
CN(C)c1nc2n(c(=O)n1)CCS2	-11.7% (inactive)
Cc1ccc(SCC(=O)Nc2cc([N+](=O)[O-])ccc2O)cc1	77.2% (active)
CC(=O)Nc1cccc(NC(=O)COc2ccccc2C)c1	40.3% (inactive)
Cc1ccc(CNC(=O)/C=C/c2ccc(Br)o2)cc1	-7.4% (inactive)
O=C(Nc1ccc(Cl)cc1)c1sccc1-n1cccc1	-13% (inactive)
O=C(NCc1ccc(F)cc1)C(=O)Nc1nc(C23CC4CC(CC(C4)C2)C3)cs1	46.9% (inactive)
CC(C)CNC(=O)COC(=O)c1cc(Cl)cc(Cl)c1N	-25.7% (inactive)
